In PubChem BioAssay (NCATS) one finds Potency data, which are given here for 46 molecules.

Assay [1] concerns the target Voltage-gated inwardly rectifying potassium channel KCNH2 (Homo sapiens) (UniProt Q12809). Briefly: qHTS Assay for Small Molecule Inhibitors of the Human hERG Channel Activity (AID 588834).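 Also: lower thallium flux fluorescence means stronger hERG block; nearly all actives have a fitted effect of over 50% in size.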 Put shortly: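 U2OS cells transduced with hERG via BacMam (MOI ~100), plated 2000/well, loaded with FluxOR thallium dye, compound ~10 min, then stimulation buffer; fluorescence decrease read kinetically; AC50 from Hill fits.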

For assay [2], the target named is Luciferin 4-monooxygenase (Photinus pyralis) (UniProt P08659). Put plainly: Biochemical firefly luciferase enzyme assay for NPC (AID 624030). Also: nearly all actives have a fitted effect of over 70% in size. The method, boiled down: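 Counter-screen for direct inhibition of the luciferase enzyme by approved-drug library compounds, run at 10 nM enzyme in 50 mM Tris acetate (final). Luminescence was read within 5 min of enzyme-buffer addition and normalized to PTC124 versus DMSO (0%).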

A short description of assay [3]: S16 Schwann cell viability assay (CellTiter-Glo assay) (AID 624031). Also: nearly all actives have a fitted effect of over 70% in size. The method, boiled down:
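Concentration-effect curves come from CellTiter-Glo luminescence of S16 rat Schwann cells after 24 h compound exposure. Each reading was normalized to DMSO wells (0%) and wells without cells, and curves were ranked by r2 and response magnitude.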

Records with an inconclusive call do not appear. The source made the active and inactive calls. Calls follow the shape of the dose curve; as a rule, active = well fitted curve in the direction sought with a large enough effect; inconclusive = small, poorly fitted or top-dose-only effect, or another doubt; inactive = no such curve, though single readings can be large; an effect the other way counts as inactive or inconclusive.
Potency is read from the fitted curve at half-maximal effect.

Chain of Luciferin 4-monooxygenase (Photinus pyralis) (P08659 whole entry, looked up): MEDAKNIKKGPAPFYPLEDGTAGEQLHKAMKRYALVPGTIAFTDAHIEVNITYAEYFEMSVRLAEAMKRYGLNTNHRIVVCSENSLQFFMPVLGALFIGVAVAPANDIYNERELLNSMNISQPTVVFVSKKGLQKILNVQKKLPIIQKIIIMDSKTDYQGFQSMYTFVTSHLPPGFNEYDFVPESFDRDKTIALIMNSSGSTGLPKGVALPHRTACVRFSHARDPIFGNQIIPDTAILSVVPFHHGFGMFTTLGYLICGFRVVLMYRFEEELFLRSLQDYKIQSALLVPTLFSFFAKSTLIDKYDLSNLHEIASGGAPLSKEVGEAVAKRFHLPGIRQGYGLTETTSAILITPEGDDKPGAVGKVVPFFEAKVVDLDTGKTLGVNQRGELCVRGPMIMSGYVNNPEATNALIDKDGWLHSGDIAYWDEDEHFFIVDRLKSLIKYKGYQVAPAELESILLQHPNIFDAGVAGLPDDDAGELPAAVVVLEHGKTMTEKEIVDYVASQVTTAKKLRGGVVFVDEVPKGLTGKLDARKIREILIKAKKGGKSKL
Chain of Voltage-gated inwardly rectifying potassium channel KCNH2 (Homo sapiens) (Q12809 whole entry, looked up): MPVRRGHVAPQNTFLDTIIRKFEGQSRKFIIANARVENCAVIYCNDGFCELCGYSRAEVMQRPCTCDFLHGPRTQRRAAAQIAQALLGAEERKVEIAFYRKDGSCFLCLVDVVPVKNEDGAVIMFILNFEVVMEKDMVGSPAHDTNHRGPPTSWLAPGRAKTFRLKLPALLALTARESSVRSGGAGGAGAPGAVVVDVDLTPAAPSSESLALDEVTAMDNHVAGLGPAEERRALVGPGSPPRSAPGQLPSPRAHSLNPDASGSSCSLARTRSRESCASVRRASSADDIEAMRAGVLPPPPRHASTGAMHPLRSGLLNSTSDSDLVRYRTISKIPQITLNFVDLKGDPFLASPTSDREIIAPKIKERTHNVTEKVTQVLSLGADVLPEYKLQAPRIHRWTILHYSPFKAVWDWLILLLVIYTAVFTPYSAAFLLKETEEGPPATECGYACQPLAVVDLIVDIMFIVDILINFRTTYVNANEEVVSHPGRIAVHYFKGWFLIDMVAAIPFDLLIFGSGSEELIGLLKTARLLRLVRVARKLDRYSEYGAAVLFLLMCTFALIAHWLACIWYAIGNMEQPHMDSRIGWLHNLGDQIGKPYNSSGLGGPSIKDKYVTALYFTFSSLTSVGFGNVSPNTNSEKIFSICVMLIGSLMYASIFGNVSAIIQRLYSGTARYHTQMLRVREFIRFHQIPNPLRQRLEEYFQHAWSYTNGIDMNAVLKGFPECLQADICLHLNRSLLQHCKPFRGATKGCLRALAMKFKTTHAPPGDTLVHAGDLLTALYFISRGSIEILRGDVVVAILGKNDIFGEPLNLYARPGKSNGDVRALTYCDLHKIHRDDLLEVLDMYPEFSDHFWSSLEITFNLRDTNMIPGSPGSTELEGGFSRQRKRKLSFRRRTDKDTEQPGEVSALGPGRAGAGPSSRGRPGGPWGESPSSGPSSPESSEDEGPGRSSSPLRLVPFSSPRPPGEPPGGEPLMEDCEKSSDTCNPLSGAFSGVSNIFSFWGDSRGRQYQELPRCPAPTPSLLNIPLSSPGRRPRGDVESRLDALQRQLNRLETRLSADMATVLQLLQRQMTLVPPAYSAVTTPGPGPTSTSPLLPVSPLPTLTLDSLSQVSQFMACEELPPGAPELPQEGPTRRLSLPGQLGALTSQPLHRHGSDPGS

For `Cc1ccccc1-n1c(C)nc2ccccc2c1=O`, the Potency result in assay [1] and in assay [2] was “inactive” each time.

With `O=c1[nH]cc(N(CCCl)CCCl)c(=O)[nH]1`, the Potency entry in assay [1], in assay [2] and in assay [3] was “inactive” throughout.

Consider `CC(=O)O[C@H]1CC[C@H]2[C@@H]3CCC4=CC(=O)CCC4=C3C=C[C@]12C`, for which the Potency result in assay [1], in assay [2] and in assay [3] was “inactive” each time.

On to `O=C1CCCCC1CN1CCCCC1` (centres undefined), for which the Potency result in assay [1], in assay [2] and in assay [3] was “inactive” in each case.

In the case of `CCC1C(C)=NN=C(c2ccc(OC)c(OC)c2)c2cc(OC)c(OC)cc21` (centres undefined), the Potency result in assay [1], in assay [2] and in assay [3] was “inactive” in each case.

Regarding `CNC1(c2ccccc2Cl)CCCCC1=O` (centres undefined), the Potency entry in assay [1], in assay [2] and in assay [3] was “inactive” throughout.

Take `CC(N)Cc1ccc(O)cc1` (centres undefined): the Potency result in assay [1], in assay [2] and in assay [3] was “inactive” throughout.

Take `CC(C)(O)C1C2OC(=O)C1C1(O)CC3OC34C(=O)OC2C14C` (centres undefined): the Potency entry in assay [1], in assay [2] and in assay [3] was “inactive” throughout.

For `CCC(=O)O[C@@](Cc1ccccc1)(c1ccccc1)[C@@H](C)CN(C)C`, the Potency entry in assay [1], in assay [2] and in assay [3] was “inactive” each time.

For `[N-]=[N+]=CC(=O)OCC(N)C(=O)O` (centres undefined), the Potency result in assay [1], in assay [2] and in assay [3] was “inactive” in each case.

On to `c1csc(C2(N3CCCCC3)CCCCC2)c1`, for which the Potency result in assay [1], in assay [2] and in assay [3] was “inactive” in each case.

`C#CC(C)(O)CC` (centres undefined): the Potency result in assay [1], in assay [2] and in assay [3] was “inactive” each time.

Regarding `O=C1CN(O)C(c2ccccc2)=c2cc(Cl)ccc2=N1`, the Potency entry in assay [1], in assay [2] and in assay [3] was “inactive” throughout.

`O[C@H]1[C@H]2[C@H](O)CCCN2C[C@H]1O`: the Potency result in assay [1], in assay [2] and in assay [3] was “inactive” in each case.

As for `O=C(OCCN1CCCCC1)C(O)(c1ccccc1)c1ccccc1`, the Potency in assay [1] was 11.2 µM (active). Further, the Potency entry in assay [2] and in assay [3] was “inactive” in each case.

For the molecule `CCCC(C)(COC(N)=O)COC(=O)NC1CC1` (centres undefined), the Potency result in assay [1], in assay [2] and in assay [3] was “inactive” throughout.

In the case of `CC[N+](C)(CC)CCOC(=O)C(O)(c1ccccc1)c1ccccc1`, the Potency result in assay [1], in assay [2] and in assay [3] was “inactive” throughout.

Regarding `CNC(=O)Oc1ccccc1C(=O)Nc1ccccc1`, the Potency result in assay [1] and in assay [3] was “inactive” throughout. Moreover, the Potency in assay [2] is 14.4 µM (active).

As to `CCN(CC)C(=O)/C(Cl)=C(\C)OP(=O)(OC)OC`, the Potency entry in assay [1], in assay [2] and in assay [3] was “inactive” in each case.

For the molecule `CCCCNCC(O)c1ccc(O)cc1` (centres undefined), the Potency result in assay [1], in assay [2] and in assay [3] was “inactive” in each case.

`C=CCN1CC[C@]23c4c5ccc(O)c4O[C@H]2[C@@H](O)C=C[C@H]3[C@H]1C5`: the Potency entry in assay [1], in assay [2] and in assay [3] was “inactive” in each case.

Turning to `CCC1(CC)C(=O)NC(=O)N(C)C1=O`, the Potency result in assay [1], in assay [2] and in assay [3] was “inactive” each time.

As for `OC(c1ccccc1)(c1ccccc1)C1CN2CCC1CC2` (centres undefined), the Potency in assay [1] was 3.55 µM (active). Further, the Potency result in assay [2] and in assay [3] was “inactive” throughout.

As to `Cc1sc2ccccc2c1CC1=NCCN1`, the Potency entry in assay [2] and in assay [3] was “inactive” each time.

In the case of `S=C(S)N1CCNCC1`, the Potency result in assay [2] and in assay [3] was “inactive” throughout.

Turning to `Cn1sc(Cl)cc1=O`, the Potency entry in assay [1], in assay [2] and in assay [3] was “inactive” throughout.

`CCC1(c2ccccc2)C(=O)NC(=O)NC1=O`: the Potency entry in assay [1], in assay [2] and in assay [3] was “inactive” in each case.

Turning to `O=c1c2ccccc2[se]n1-c1ccccc1`, the values for the Potency in assay [2] and in assay [3] were 8.09 µM (active) and 12.8 µM (active), respectively.

For the molecule `Oc1cccc[c]1[Hg][Cl]`, the Potency in assay [1] was 20 µM (active); in assay [2], 10.2 µM (active); in assay [3] it was 1.28 µM (active).

`CN1[C@@H]2CC[C@H]1CC(OC1c3ccccc3CCc3ccccc31)C2` (some centres undefined): the Potency result in assay [2] is “inactive”.

In the case of `O=C(NC(=O)c1c(F)cccc1F)Nc1ccc(Cl)c(Oc2ncc(C(F)(F)F)cc2Cl)c1`, the Potency entry in assay [2] and in assay [3] was “inactive” throughout.

For `[Cl-].[Cl-].[Hg+2]`, the Potency in assay [2] is 12.8 µM (active); in assay [3], 2.56 µM (active).

As to `CC12NC(Cc3ccccc31)c1ccccc12` (centres undefined), the Potency entry in assay [2] was “inactive”.

With `CC(=O)OC1CN2CCC1CC2` (centres undefined), the Potency result in assay [1], in assay [2] and in assay [3] was “inactive” each time.

`CCC1(c2ccccc2)C(=O)NC(=O)N(C)C1=O` (centres undefined): the Potency entry in assay [2] and in assay [3] was “inactive” throughout.

As for `C=CCC1(C(C)CCC)C(=O)N=C(S)NC1=O` (centres undefined), the Potency result in assay [1], in assay [2] and in assay [3] was “inactive” in each case.

As to `[Cl][Pt][Cl]`, the Potency result in assay [2] is “inactive”.

As for `CCC(N)Cc1c[nH]c2ccccc12` (centres undefined), the Potency entry in assay [2] and in assay [3] was “inactive” throughout.

For `c1cc2c(c(NC3=NCCN3)c1)CCCC2`, the Potency result in assay [2] and in assay [3] was “inactive” in each case.

In the case of `CCNC(C)Cc1cccc(C(F)(F)F)c1` (centres undefined), the Potency entry in assay [2] and in assay [3] was “inactive” in each case.

For the molecule `CC(C)[C@@]1(NC(=O)[C@@H]2C[C@@H]3c4cccc5[nH]cc(c45)C[C@H]3N(C)C2)O[C@@]2(O)[C@@H]3CCCN3C(=O)[C@H](Cc3ccccc3)N2C1=O`, the Potency result in assay [2] is “inactive”.

`C[C@@H](Cc1ccccc1)NCCC(c1ccccc1)c1ccccc1`: the Potency result in assay [2] is “inactive”.

Consider `C=CCN(C1=NCCN1)c1c(Cl)cccc1Cl`, for which the Potency entry in assay [2] and in assay [3] was “inactive” throughout.

As for `CN1c2ccccc2C(NCCCCCCC(=O)O)c2ccc(Cl)cc2S1(=O)=O` (centres undefined), the Potency result in assay [2] and in assay [3] was “inactive” throughout.

In the case of `C=CCN1CCC23c4c5ccc(O)c4O[C@H]2C(=O)CC[C@@]3(O)C1C5` (some centres undefined), the Potency entry in assay [2] and in assay [3] was “inactive” throughout.

Regarding `CC1CCC(C(C)C)C(OC(=O)c2ccccc2N)C1` (centres undefined), the Potency result in assay [2] and in assay [3] was “inactive” throughout.
